Assay results published in PubChem BioAssay (NCATS).
Records with an inconclusive call do not appear. The source made the active and inactive calls. The call rests on the fitted dose curve; in most records, active means well fitted inhibition curve with a large enough effect; inconclusive means small, poorly fitted or top-dose-only effect; inactive means flat fitted curve, though single readings scatter.

Each compound was assayed on CP325 (assay: qHTS profiling for inhibitors of Plasmodium falciparum proliferation (AID 504749; further: nearly all actives have a fitted effect of over 60% in size;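 on activity, negative = inhibition: 0% = DMSO vehicle and full inhibition = artemisinin control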)). Conditions: P. falciparum in erythrocytes, SYBR Green DNA, 72 h; series mostly up to 28.7 µM; activity, negative = inhibition: at the top concentration.
Summary of the method: (§1)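 SYBR Green fluorescence (ex 485 nm, em 535 nm) reports parasite DNA after 72 h compound exposure of infected red cells at 0.3% parasitemia, 2.5% hematocrit; signal normalized to 0.29 uM artemisinin and vehicle wells.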
Potency means the concentration at half of the fitted maximal effect.

SMILES | activity, negative = inhibition | Potency
CCOC(=O)c1ccc(C#Cc2ccc3c(c2)C(C)(C)CCS3)nc1 | 0.0326% (inactive) | 
COc1c(N2CCNC(C)C2)c(F)cc2c(=O)c(C(=O)O)cn(C3CC3)c12 (centres undefined) | -17.2% (inactive) | 
CCn1cc(C(=O)O)c(=O)c2cc(F)c(N3CCNCC3)nc21 | -4.93% [at 12.8 µM] (inactive) | 
O=c1oc2c(O)c(O)cc3c(=O)oc4c(O)c(O)cc1c4c23 | -29.9% (inactive) | 
CC(C)(C)C(=O)OCOP(=O)(COCCn1cnc2c(N)ncnc21)OCOC(=O)C(C)(C)C | -25.6% (inactive) | 
COc1cc2c(Nc3ccc(Br)cc3F)ncnc2cc1OCC1CCN(C)CC1 |  | 10.7 µM (active)
COc1ccc(C(=O)CC(=O)c2ccc(C(C)(C)C)cc2)cc1 | 3.92% (inactive) | 
COc1nc(N)nc2c1ncn2[C@@H]1O[C@H](CO)[C@@H](O)[C@@H]1O | -10.6% (inactive) | 
CCC(C)(C)c1ccc(CC(C)CN2C[C@@H](C)O[C@@H](C)C2)cc1 (some centres undefined) | -11% (inactive) | 
NC(=O)N1c2ccccc2CC(=O)c2ccccc21 | -13% (inactive) | 
CN1CCCC(n2nc(Cc3ccc(Cl)cc3)c3ccccc3c2=O)CC1 (centres undefined) | -18.6% (inactive) | 
COc1cccc(N(C)C(=S)Oc2ccc3c(c2)CCCC3)n1 | -15.8% (inactive) | 
CNCC[C@H](Oc1cccc2ccccc12)c1cccs1 | -20.5% (inactive) | 
N[C@@H](Cc1ccc(O)c(O)c1)C(=O)O | 4.17% (inactive) | 
COc1cc([C@@H]2c3cc4c(cc3[C@H](O)[C@H]3COC(=O)[C@H]23)OCO4)cc(OC)c1OC |  | 13.5 µM (active)
CCCc1cc(C(N)=S)ccn1 | 0.831% (inactive) | 
CC1=CC(=O)c2ccccc2C1=O | -4.13% (inactive) | 
CN(Cc1cc(Br)cc(Br)c1N)C1CCCCC1 | -1.27% (inactive) | 
CCn1cc(C(=O)O)c(=O)c2cc(F)c(N3CCN(C)CC3)cc21 | -26.7% (inactive) | 
CCCc1nc(C)c2c(=O)[nH]c(-c3cc(S(=O)(=O)N4CCN(CC)CC4)ccc3OCC)nn12 | 0.411% (inactive) | 

What follows are compounds tested on CP329 in the same assay as above. Conditions: P. falciparum in erythrocytes, SYBR Green DNA, 72 h; series mostly up to 28.7 µM; activity, negative = inhibition: at the top concentration.
Summary of the method: as §1

SMILES | activity, negative = inhibition | Potency
COC(=O)Nc1nc2ccc(C(=O)c3ccccc3)cc2[nH]1 | -15.3% [at 12.8 µM] (inactive) | 
Oc1c(Cl)cc(Cl)c2cccnc12 |  | 10.7 µM (active)
CCOc1cc(N)c(Cl)cc1C(=O)NCC1CN(Cc2ccc(F)cc2)CCO1 (centres undefined) |  | 13.5 µM (active)
CCOC(=O)c1ccc(C#Cc2ccc3c(c2)C(C)(C)CCS3)nc1 | 0.569% (inactive) | 
COc1c(N2CCNC(C)C2)c(F)cc2c(=O)c(C(=O)O)cn(C3CC3)c12 (centres undefined) | -13.3% (inactive) | 
CCn1cc(C(=O)O)c(=O)c2cc(F)c(N3CCNCC3)nc21 | -11.4% [at 12.8 µM] (inactive) | 
O=c1oc2c(O)c(O)cc3c(=O)oc4c(O)c(O)cc1c4c23 | -26.4% (inactive) | 
CC(C)(C)C(=O)OCOP(=O)(COCCn1cnc2c(N)ncnc21)OCOC(=O)C(C)(C)C | -12.7% (inactive) | 
COc1ccc(C(=O)CC(=O)c2ccc(C(C)(C)C)cc2)cc1 | 6.18% (inactive) | 
CCCCOc1ccc(CC(=O)NO)cc1 |  | 3.22 µM (active)
COc1nc(N)nc2c1ncn2[C@@H]1O[C@H](CO)[C@@H](O)[C@@H]1O | -1.81% (inactive) | 
CCC(C)(C)c1ccc(CC(C)CN2C[C@@H](C)O[C@@H](C)C2)cc1 (some centres undefined) | 4.92% (inactive) | 
CN1CCCC(n2nc(Cc3ccc(Cl)cc3)c3ccccc3c2=O)CC1 (centres undefined) | -4.62% (inactive) | 
CCn1cc(C(=O)O)c(=O)c2cc(F)c(N3CCNCC3)cc21 | -21.5% [at 12.8 µM] (inactive) | 
COc1cccc(N(C)C(=S)Oc2ccc3c(c2)CCCC3)n1 | 1.01% (inactive) | 
CNCC[C@H](Oc1cccc2ccccc12)c1cccs1 | -26.1% (inactive) | 
N[C@@H](Cc1ccc(O)c(O)c1)C(=O)O | 8.16% (inactive) | 
CCCc1cc(C(N)=S)ccn1 | 10.5% (inactive) | 
CC1=CC(=O)c2ccccc2C1=O | 6.4% (inactive) | 
CN(Cc1cc(Br)cc(Br)c1N)C1CCCCC1 | 0.411% (inactive) | 
CCn1cc(C(=O)O)c(=O)c2cc(F)c(N3CCN(C)CC3)cc21 | -18.2% (inactive) | 
CCCc1nc(C)c2c(=O)[nH]c(-c3cc(S(=O)(=O)N4CCN(CC)CC4)ccc3OCC)nn12 | -0.31% (inactive) | 

What follows are compounds tested on CP335 in the same assay as above. Conditions: P. falciparum in erythrocytes, SYBR Green DNA, 72 h; series mostly up to 28.7 µM; activity, negative = inhibition: at the top concentration.
Summary of the method: as §1

SMILES | activity, negative = inhibition | Potency
COC(=O)Nc1nc2ccc(C(=O)c3ccccc3)cc2[nH]1 | -1.36% [at 12.8 µM] (inactive) | 
CCCCCCNC(=O)n1cc(F)c(=O)[nH]c1=O |  | 5.36 µM (active)
Cc1oc(=O)oc1CN1CCN(c2cc3c(cc2F)c(=O)c(C(=O)O)c2n3C(C)S2)CC1 (centres undefined) |  | 6.01 µM (active)
CCOc1cc(N)c(Cl)cc1C(=O)NCC1CN(Cc2ccc(F)cc2)CCO1 (centres undefined) |  | 6.75 µM (active)
COc1c(N2CCNC(C)C2)c(F)cc2c(=O)c(C(=O)O)cn(C3CC3)c12 (centres undefined) | -16.6% (inactive) | 
CCn1cc(C(=O)O)c(=O)c2cc(F)c(N3CCNCC3)nc21 | -25.5% [at 12.8 µM] (inactive) | 
O=c1oc2c(O)c(O)cc3c(=O)oc4c(O)c(O)cc1c4c23 |  | 0.849 µM (active)
COc1cc2c(Nc3ccc(Br)cc3F)ncnc2cc1OCC1CCN(C)CC1 |  | 4.26 µM (active)
COc1ccc(C(=O)CC(=O)c2ccc(C(C)(C)C)cc2)cc1 | 3.25% (inactive) | 
CCCCOc1ccc(CC(=O)NO)cc1 |  | 1.61 µM (active)
COc1nc(N)nc2c1ncn2[C@@H]1O[C@H](CO)[C@@H](O)[C@@H]1O | -4% (inactive) | 
CCC(C)(C)c1ccc(CC(C)CN2C[C@@H](C)O[C@@H](C)C2)cc1 (some centres undefined) | -16.7% (inactive) | 
NC(=O)N1c2ccccc2CC(=O)c2ccccc21 | 5.77% (inactive) | 
COc1cc([C@@H]2c3cc4c(cc3[C@H](O)[C@H]3COC(=O)[C@H]23)OCO4)cc(OC)c1OC |  | 3.38 µM (active)
CCCc1cc(C(N)=S)ccn1 | -1.31% (inactive) | 
CC1=CC(=O)c2ccccc2C1=O | -11.8% (inactive) | 
CCCc1nc(C)c2c(=O)[nH]c(-c3cc(S(=O)(=O)N4CCN(CC)CC4)ccc3OCC)nn12 | -13.7% (inactive) | 
